These results are taken from PubChem BioAssay AID720533 (National Center for Advancing Translational Sciences (NCATS), 2013).

Each structure is given as a SMILES string. In all, about 18,000 compounds went through this assay and about 750 (4.2%) were called active. Not shown: some 13% with an inconclusive outcome. Calls come from the whole dose curve; tested in HEK293 cells. The full list was thinned out, with actives kept by preference.
% is set by controls: 0 for no effect and ±100 for the full control effect; potency is the fitted concentration of half-maximal effect.

A short description of this assay: qHTS for Inhibitors of binding or entry into cells for Lassa Virus. The settings on record: Lassa virus pseudotyped entry inhibition, cell-based qHTS; series mostly up to 49.2 µM; activity change, negative = inhibition: at the top concentration. On the technique in general: Quantitative high-throughput screening tests each substance at several concentrations.
For `CC(O)[C@@H](N)C(=O)O` (some centres undefined), the “activity change, negative = inhibition” value is -10.8% (inactive).
Same read-out and setting: the result for `COc1ccc(CNS(=O)(=O)c2cc(Br)ccc2Br)cc1` reads 15.9% (inactive); that for `CCOC(=O)C1=C(C(=O)OCC)C(C(=O)OCC)N(S(=O)(=O)C(F)(F)F)c2ccccc21` (centres undefined), -6.28% (inactive).
Regarding `CCOC(=O)CN1C(=O)NC(CCc2ccccc2)C(C(C)=O)=C1C` (centres undefined), the activity change, negative = inhibition is -20.9% [at 8.59 µM] (inactive).
Still for that read-out and setting: the value for `O=C(/C=C/c1cccc(F)c1)NC1CC1` was 9.73% (inactive).
As for `COC12CC[C@@]3(C[C@@H]1C(C)(O)C(C)(C)C)[C@H]1Cc4ccc(O)c5c4[C@@]3(CCN1CC1CC1)[C@H]2O5` (some centres undefined), the Potency was 28.2 µM (active).
As for `CC(=O)Oc1ccccc1C(=O)Nc1ncc([N+](=O)[O-])s1`, the Potency is 7.94 µM (active).
Regarding `Cc1nnc(C(=O)NC(C)(C)c2nc(C(=O)NCc3ccc(F)cc3)c(O)c(=O)n2C)o1`, the “activity change, negative = inhibition” value is -10.3% (inactive).
Same read-out and setting: the value for `COc1ccc(CCC(=O)c2c(O)cc(OC3OC(CO)C(O)C(O)C3O[C@@H]3OC(C)C(O)C(O)C3O)cc2O)cc1O` (some centres undefined) was “inactive”; that for `Cc1nc2cc(NC(=O)[C@@H]3C[C@@H](Sc4ccccn4)CN3Cc3ccccc3C)ccc2s1` was -6.47% (inactive); that for `C#C[C@]1(O)CC[C@H]2[C@@H]3CCC4=CC(=O)CC[C@@H]4[C@H]3CC[C@@]21CC` was -26.1% (inactive).
Take `O=S(O)CNc1ccc(S(=O)(=O)c2ccc(NCS(=O)O)cc2)cc1`: the “activity change, negative = inhibition” value was 1.37% (inactive).
For the molecule `CC(C)[C@@H](OCc1ccccc1)[C@H](C)C=NOC[C@@H](C)[C@H](OCc1ccccc1)C(C)C`, the activity change, negative = inhibition is 8.86% [at 8.59 µM] (inactive).
On the same count and under the same terms, the value for `O=C(C=Cc1ccccc1)Nc1cccc(C(=O)N2CCCCC2)c1` was 28.6% (inactive); that for `O=C(NCc1ccco1)O[C@@H]1C(=O)c2cc(Br)ccc2O[C@H]1c1ccc2c(c1)OCO2` was “inactive”.
On to `COc1c(O)c2c(=O)cc(OC)c3c4c(OC)cc(=O)c5c(O)c(OC)c6c(c(c1C[C@@](C)(O)[C@H]6C(C)=O)c23)c54`, for which the Potency was 35.5 µM (active).
On to `C=C(C)C(O)C=CC=Cc1ccccc1` (centres undefined), for which the “activity change, negative = inhibition” value was 46.4% [at 8.59 µM] (inactive).
Same read-out and setting: the result for `COCOc1cc(OC)ccc1C(=O)/C=C/c1ccc([N+](=O)[O-])cc1` reads -5.23% (inactive).
The same measure, in the same setting: the value for `CCN1CCN(C(=O)N[C@@H](C(=O)N[C@@H]2C(=O)N3C(C(=O)O)=C(CSc4nnnn4C)CS[C@H]23)c2ccc(O)cc2)C(=O)C1=O` was -8.09% (inactive); that for `CNc1ncnc2ccc(-c3cccc(NS(C)(=O)=O)c3)cc12` was -5.28% (inactive).
Same read-out and setting: the value for `Cc1csc(-c2nc3ccccc3n2C)n1` was 29.1% (inactive); that for `COc1cccc(CN2CCC3(CC2)c2ccccc2[C@@H](NC(=O)c2ccccc2OC)[C@@H]3O)c1` was “inactive”.
As for `CC1=C(/C=C/C(C)=C/C=C/C(C)=C/C=C/C=C(C)/C=C/C=C(C)/C=C/C2=C(C)CCCC2(C)C)C(C)(C)CCC1`, the “activity change, negative = inhibition” value was 9.81% (inactive).
As to `CC(C)C[C@@H](CC(=O)N[C@@H](CCC(=O)O)CC(=O)O)NC(=O)[C@@H]1CCCC[C@H]1NC(=O)C[C@@H](NC(=O)C[C@H](CO)NC(=O)[C@@H]1CCCC[C@H]1N)C(C)C`, the “activity change, negative = inhibition” value was -3.83% (inactive).
Same read-out and setting: the result for `COC(=O)C1=C(C(=O)OC)[C@@H]2N(C)c3ccccc3[C@@]23C[C@@H](C(=O)OC)N(C(=O)c2ccco2)C3=N1` reads 11.9% [at 8.59 µM] (inactive); that for `OCC1CCCN(c2nc3cc4c(cc3cc2CNCc2cccs2)OCO4)C1` (centres undefined), -0.156% (inactive).
Same read-out and setting: the value for `Cc1ccc(-c2nn(CC(C)(C)C)c3ncnc(N)c23)cc1` was -24.1% (inactive).
Same read-out and setting: the value for `CCCCC/C=C\C[C@H](O)/C=C/C=C/C=C/[C@@H](O)CCCC(=O)O` was 6.82% (inactive).
Take `Cc1ccc(-c2cc(=O)c3ccc(Cl)cc3[nH]2)cc1`: the “activity change, negative = inhibition” value is 0.446% (inactive).
The same measure, in the same setting: the result for `CC1C(=O)N(Cc2cn(Cc3ccco3)nn2)CCS(=O)(=O)N1Cc1ccc(-c2cccc(CO)c2)cc1` (centres undefined) reads -19.8% (inactive).
Consider `CC(=O)c1c(O)c(C)c(O)c(Cc2c(O)c3c(c(C(=O)/C=C\c4ccccc4)c2O)OC(C)(C)C=C3)c1O`, for which the Potency is 15.8 µM (active).
With `COC(=O)C12C[C@@H](C)C3C(C)C(c4ccccc4C31)N2C(=O)C(F)(F)F` (some centres undefined), the activity change, negative = inhibition is 4.36% [at 8.59 µM] (inactive).
Take `CC[N+](C)(CC)CCC[n+]1c(-c2ccccc2)c2cc(N)ccc2c2ccc(N)cc21`: the Potency is 3.16 µM (active).
`CO[C@@H]1C[C@@H](C[C@H]2CC[C@H](C)[C@@H]([C@@H](C)C(=O)O)O2)O[C@]2(O[C@](C)([C@H]3CC[C@@](C)(C4OC([C@H]5O[C@@](O)(CO)[C@H](C)C[C@@H]5C)C[C@@H]4C)O3)C[C@H]2C)[C@@H]1C` (some centres undefined): the Potency was 3.16 µM (active).
As to `CCN(CC)CCCN=C1NC(c2ccccc2)C(C(=O)OC)=C(C)N1CC` (centres undefined), the activity change, negative = inhibition was 9.38% [at 8.59 µM] (inactive).
Same read-out and setting: the result for `C/C(Nc1ccc2oc(=O)ccc2c1)=C1/C(=O)CC2[C@@H]1C2(C)C` (some centres undefined) reads -4.73% (inactive); that for `Cc1cnc(C(=O)N2CCOc3ccc(CN4CCCC(C(=O)c5cccnc5)C4)cc3C2)[nH]1` (centres undefined), -5.06% (inactive).
Regarding `CCOC(=O)C1=NO[C@@]2(C=C(Br)C(=O)[C@H]3O[C@H]32)C1`, the “activity change, negative = inhibition” value was -19.1% (inactive).
On the same count and under the same terms, the result for `Cc1cccc(CN2CCN(C3CN(Cc4cn(Cc5ccccc5F)nn4)S(=O)(=O)C3)CC2)c1` (centres undefined) reads 23.5% (inactive); that for `CN1CC(O)c2cc(N=NC(N)=O)c(O)cc21` (centres undefined), -5.48% (inactive).
On the same count and under the same terms, the value for `C=CC1=C2C=C(C3CC3)N(C(CO)CO)C=C2C(=O)C(C)(OC(=O)c2ccco2)C1=O` (centres undefined) was 4.32% [at 8.59 µM] (inactive); that for `Nc1nc(/C(=C/CC(=O)O)C(=O)N[C@@H]2C(=O)N3C(C(=O)O)=CCS[C@H]23)cs1` was -7.09% (inactive); that for `CO[C@]1(NC(=O)CSC(F)F)C(=O)N2C(C(=O)O)=C(CSc3nnnn3CCO)CO[C@H]21` was -13.4% (inactive).
On the same count and under the same terms, the value for `C=CCC(C)(O)c1ccco1` (centres undefined) was -0.27% (inactive).
As for `COC1=C[C@H](C(=O)N[C@H]2CCCC[C@H]2NC(C)=O)[C@H](C)[C@@H](c2ccccc2)CC1=O`, the “activity change, negative = inhibition” value was -1.51% [at 8.59 µM] (inactive).
As for `CCCN(C/C=C/I)C1CCc2ccc(O)cc2C1` (centres undefined), the “activity change, negative = inhibition” value is 3.69% (inactive).
As to `COc1ccc(C2=C(N3CCc4ccccc43)C(=O)NC2=O)cc1`, the “activity change, negative = inhibition” value is -26.5% (inactive).
Still for that read-out and setting: the result for `COC1=C[C@H](C(=O)NCc2ccccc2)[C@@]2(C)Cc3ccccc3[C@@H]2CC1=O` reads -4.25% [at 8.59 µM] (inactive); that for `COC(=O)c1c(OCc2ccc(F)cc2)cc(=O)n2c1CCN(Cc1ccc3cccnc3c1)CC2`, -12.1% (inactive).
Same read-out and setting: the value for `CN1CCCCCC1C(=O)NCCN1Cc2ccccc2OC(c2ccsc2)C1` (centres undefined) was 4.6% (inactive); that for `COCC(=O)Nc1cc(C(=O)N2CCCC(c3ccccc3)CC2)c2c(c1)nc(-c1ccncc1)n2C` (centres undefined) was -11.7% (inactive); that for `Cc1c2ccc(N(C)c3ccnc(Nc4cccc(S(N)(=O)=O)c4)n3)cc2nn1C` was -0.986% (inactive).
As for `O=C(CCN1Cc2ccccc2OC(c2ccccc2)C1)N[C@@H]1CS(=O)(=O)C[C@H]1O` (some centres undefined), the “activity change, negative = inhibition” value is -3.72% (inactive).
Turning to `COc1ccc(O[C@H]2C=C[C@@H](c3ccccc3)O[C@H]2COC(=O)CCC(C)=NOC[C@@H](C)[C@H](OCc2ccccc2)C(C)C)cc1`, the activity change, negative = inhibition is -27.6% [at 8.59 µM] (inactive).
